Test results published in the supplement of paper PMC13380429.

Test system: Vero E6 infected with SARS-CoV-2
Assay: inhibition of SARS-CoV-2 cytopathic effect; higher = more antiviral protection, active = above 15
Conditions: 48 h

Measured: inhibition of SARS-CoV-2 cytopathic effect

N#CC[C@@H](C1CCCC1)n1cc(-c2ncnc3[nH]ccc23)cn1 [ruxolitinib-(S)]
inactive: 1 nM -2.23% | 8.33 nM -0.87% | 100 nM -1.21% | 833.33 nM 0.43% | 10000 nM -3.24%

Cc1c(Cn2c(C)nc3c(C(=O)O)cc(N4CCOCC4)cc32)cccc1C(F)(F)F
inactive: 1 nM 1.56% | 8.33 nM 4.39% | 100 nM 3.91% | 833.33 nM -2.09% | 10000 nM -2.66%

C=CCN1CC[C@]23c4c5ccc(O)c4O[C@H]2C(=O)CC[C@@]3(O)[C@H]1C5
inactive: 1 nM -1.98% | 8.33 nM 1.85% | 100 nM 1.15% | 833.33 nM 3.34% | 10000 nM 0.28%

Oc1c(CN2CCCC2)cc(COCc2ccccc2)c2cccnc12
inactive: 1 nM -1.11% | 8.33 nM -0.88% | 100 nM 0.87% | 833.33 nM -0.42% | 10000 nM 2.93%

CCCc1c(OCC(O)COc2ccc3c(=O)cc(C(=O)O)oc3c2CCC)ccc(C(C)=O)c1O (stereo not given)
inactive: 1 nM 3.39% | 8.33 nM -0.15% | 100 nM 3.25% | 833.33 nM 6.19% | 10000 nM 3.02%

CCCCCCCC/C=C\CCCCCCCC(N)=O [oleamide]
inactive: 1 nM -2.29% | 8.33 nM -1.34% | 100 nM -3.82% | 833.33 nM 0.76% | 10000 nM 0.18%

COc1cc2ncnc(Nc3ccc(Cl)cc3F)c2cc1OC
inactive: 1 nM 1.92% | 8.33 nM -0.75% | 100 nM -1.55% | 833.33 nM -5% | 10000 nM -11.2%

OCCCNc1ccccc1 [3-anilinopropan-1-ol]
inactive: 1 nM -0.17% | 8.33 nM 2.09% | 100 nM -0.59% | 833.33 nM -0.07% | 10000 nM 1.39%

Cc1cc(=O)n(-c2ccccc2)n1C [phenazone]
inactive: 1 nM 1.97% | 8.33 nM -0.88% | 100 nM -1.01% | 833.33 nM -0.52% | 10000 nM 0.53%

CC(C)(C)c1ccc(S(=O)(=O)/C=C/C#N)cc1
inactive: 1 nM 2.15% | 8.33 nM 0.27% | 100 nM 0.24% | 833.33 nM 5.32% | 10000 nM -2.36%

CC(=O)OCC(=O)[C@@]1(O)CC[C@H]2[C@@H]3CCC4=CC(=O)C=C[C@]4(C)[C@H]3[C@@H](O)C[C@@]21C [prednisolone-acetate]
inactive: 1 nM 0.64% | 8.33 nM 0.57% | 100 nM -0.58% | 833.33 nM -0.51% | 10000 nM 0.26%

C[C@H]1N=C(N(C)C)N=C(N)N1 [imeglimin]
inactive: 1 nM 1.51% | 8.33 nM 1.14% | 100 nM 0.07% | 833.33 nM 0.43% | 10000 nM -0.77%

CC(=O)CCCCn1c(=O)c2c(ncn2C)n(C)c1=O [pentoxifylline]
inactive: 1 nM 3.31% | 8.33 nM 2.23% | 100 nM 0.1% | 833.33 nM 1.21% | 10000 nM -0.68%

CCc1nc2c(C)nc(C)cc2n1-c1ccc(CCNC(=O)NS(=O)(=O)c2ccc(C)cc2)cc1 [grapiprant]
inactive: 1 nM -1.43% | 8.33 nM -2.32% | 100 nM -2.77% | 833.33 nM -5.47% | 10000 nM -1.61%

O=[N+]([O-])/C=C/c1ccc2c(c1)OCO2 [3,4-methylenedioxy-beta-nitrostyrene]
inactive: 1 nM -1.15% | 8.33 nM 0.64% | 100 nM -1.64% | 833.33 nM -3.16% | 10000 nM 7.29%

C/C=C/C=C/C(=O)O [sorbic-acid]
inactive: 1 nM 1.14% | 8.33 nM 2.26% | 100 nM -1.43% | 833.33 nM 2.41% | 10000 nM 2.55%

CC(C)C[C@H](NC(=O)[C@H](CCc1ccccc1)NC(=O)CN1CCOCC1)C(=O)N[C@@H](Cc1ccccc1)C(=O)N[C@@H](CC(C)C)C(=O)[C@@]1(C)CO1 [carfilzomib]
active: 833.33 nM 34.9%
inactive: 1 nM -1.68% | 8.33 nM -2.43% | 100 nM 11.4% | 10000 nM 10.2%

Cc1cnc(-c2ccccc2C(C)C)nc1NCc1ccc(-n2ccnn2)cc1
inactive: 1 nM -3.33% | 8.33 nM -2.94% | 100 nM -0.44% | 833.33 nM 0.3% | 10000 nM 1.03%

Cc1ccc(OCCSc2ncccn2)c(Br)c1
inactive: 1 nM -2.86% | 8.33 nM -1.79% | 100 nM -1.08% | 833.33 nM -4.19% | 10000 nM -1.49%

CC12CCC(C(Br)C1=O)C2(C)C (stereo not given) [3-bromocamphor]
inactive: 1 nM -1.02% | 8.33 nM 0.99% | 100 nM -0.16% | 833.33 nM 1.85% | 10000 nM 0.04%

CC(C)=CCC[C@](C)(O)[C@H]1CC[C@]2(C)[C@@H]1[C@H](O)C[C@@H]1[C@@]3(C)CC[C@H](O)C(C)(C)[C@@H]3[C@@H](O)C[C@]12C [hemomex-s]
inactive: 1 nM -1.07% | 8.33 nM 0.12% | 100 nM 5.17% | 833.33 nM -0.7% | 10000 nM 0.84%
